The campaign covered roughly 2,100 compounds. About 670 (32%) were called active. Roughly 50% stayed inconclusive and do not appear here. Calls come from the whole dose curve; as a rule, active = well fitted inhibition curve with a large enough effect; inconclusive = small, poorly fitted or top-dose-only effect; inactive = no such curve, though single readings can be large or run the other way. The list shows a part of the results.
Test: CMV-Luciferase Counterscreen for Inhibitors of ATXN expression; note: nearly all actives have a fitted effect of over 55% in size
Conditions: HEK-293 CMV-luciferase reporter, luminescence, 24 h; series mostly up to 57.5 µM
% is set by controls: 0 for no effect and ±100 for the full control effect; potency is the fitted concentration of half-maximal effect.

Row | Compound | activity change, negative = inhibition | Potency
1 | CC(C)CC(=NNC(=O)c1ccncc1)c1cc(Cl)ccc1O |  | 0.282 µM (active)
2 | COc1cc2c(O)c3c(c(-c4ccc5c(c4)OCO5)c2cc1OC)C(=O)OC3 | 16.4% [at 11.4 µM] (inactive) | 
3 | Cc1cc(C)cc(NC(=O)CCC(=O)Nc2cc(C)on2)c1 | 165% [at 11.4 µM] (inactive) | 
4 | O=C(Nc1ccc(NC(=O)c2ccc(Cl)cc2Cl)cc1)c1cccs1 |  | inactive
5 | CCc1nc2c(OCc3ccc(Cl)cc3Cl)cccn2c1N(C=O)Cc1ccc(OC)cc1 |  | 3.16 µM (active)
6 | CCN1CCS/C1=C\C=C\C1=[N+](CC)CCS1 |  | 3.98 µM (active)
7 | CCCCC(=O)NC(c1ccccc1Cl)c1ccc2cccnc2c1O (stereo not drawn) |  | 2.51 µM (active)
8 | Oc1cccc(C(Nc2nccs2)c2ccc3cccnc3c2O)c1 (stereo not drawn) |  | 2.82 µM (active)
9 | CC[n+]1c(/C=C/N(C)c2ccccc2)oc2ccc(F)cc21 |  | 15.8 µM (active)
10 | Cc1cc(OCC(=O)NC(C)c2ccccc2)ccc1[N+](=O)[O-] (stereo not drawn) | -19.4% [at 11.4 µM] (inactive) | 
11 | Cc1c(N/N=C(\C#N)C(=O)c2ccccc2)c(=O)n(-c2ccccc2)n1C |  | 3.98 µM (active)
12 | COc1ccc(C(=O)C=CNNC(=O)c2ccc(Cl)cc2)cc1 |  | 11.2 µM (active)
13 | CC(C)(C)OC(=O)NNc1c2ccccc2nc2ccccc12 |  | 2.24 µM (active)
14 | O=[N+]([O-])c1c(Nc2ccccn2)cc(Cl)c2nonc12 |  | 11.2 µM (active)
15 | COC(=O)C(Cc1ccc(O)cc1)NC(=O)C(C)Oc1ccccc1 (stereo not drawn) |  | inactive
16 | O=[N+]([O-])c1ccc(C[n+]2cccc3ccc4cccnc4c32)cc1 |  | 3.16 µM (active)
17 | CN(C)c1ccc2c(c1)OC(N)=C(C#N)C2c1cccc(F)c1 (stereo not drawn) |  | inactive
18 | Cc1ccc(S(=O)(=O)c2cc3cc(Br)ccc3oc2=O)cc1 |  | inactive
19 | Cc1cccc(N2CCN(C(=O)CC(NC(=O)c3ccccc3Cl)c3ccccc3)CC2)c1C (stereo not drawn) |  | 25.1 µM (active)
20 | O=C(CSc1nnc(-c2ccc(Br)cc2)o1)Nc1cccc(C(=O)O)c1 |  | 4.47 µM (active)
21 | CN(CC(=O)Nc1ccc(Cl)c(C(F)(F)F)c1)C(=O)c1cccnc1Sc1ccccc1 |  | inactive
22 | C/C(=N\NC(=O)c1cc(-c2cccnc2)nc2ccccc12)c1ccc(O)cc1O |  | 2.51 µM (active)

Row | Compound | activity change, negative = inhibition | Potency
23 | Cc1ccn2c(Nc3ccccc3C)c(-c3ccccn3)nc2c1 |  | 5.01 µM (active)
24 | CC(Oc1ccc(F)cc1)C(=O)Nc1nc(-c2ccccn2)cs1 (stereo not drawn) |  | 2.51 µM (active)
25 | COc1cc([N+](=O)[O-])cc(/C=N/NC(=O)C(C)Nc2cccc3ccccc23)c1O (stereo not drawn) | 8.76% [at 11.4 µM] (inactive) | 
26 | CCOC(=O)c1c(-c2ccccc2)oc2cc(CN(C)C)c(O)c(CN(C)C)c12 |  | 8.91 µM (active)
27 | Cc1ccc(CN2CC(C(=O)Nc3ncc(C)s3)CC2=O)cc1 (stereo not drawn) | 242% [at 11.4 µM] (inactive) | 
28 | CC1(C(=O)NCc2ccccc2Br)CCN1C(=O)Cc1ccc(-c2ccccc2)cc1 (stereo not drawn) |  | 20 µM (active)
29 | CC(=O)N1c2ccc(S(=O)(=O)N3CCC(C(=O)N4CCN(c5ccc(Cl)cc5)CC4)CC3)cc2CC1C (stereo not drawn) |  | 7.94 µM (active)
30 | Cc1nnc(N/N=C/c2ccccn2)[nH]c1=O |  | 1.78 µM (active)
31 | Cc1cc(/C=N/n2cnnc2)c(C)n1-c1ccc(OCc2ccc(Cl)cc2Cl)cc1 |  | 12.6 µM (active)
32 | CNc1nc2c(N)ncnc2n1[C@H]1O[C@@H](CO)[C@H](O)[C@@H]1O | 119% [at 11.4 µM] (inactive) | 
33 | Cc1cc(C)nc(NNS(=O)(=O)c2ccc(F)c(Cl)c2)n1 | -15.9% [at 11.4 µM] (inactive) | 
34 | COc1ccc(CC(=O)Nc2nc(-c3ccc(F)c(F)c3)cs2)cc1OC |  | 6.31 µM (active)
35 | Oc1c(CN2CCOCC2)cc(COCc2ccccc2)c2cccnc12 |  | 3.55 µM (active)
36 | c1ccc2c(c1)c1c(c3ccccc32)CN2CCCC2C1 (stereo not drawn) |  | inactive
37 | CN(C)CCNc1ncnc2c1ncn2[C@H]1CN(Cc2ccc(-c3ccccc3)cc2)C[C@@H](CO)O1 |  | inactive
38 | Cc1cc(C)c2nc(N(CCCN(C)C)C(=O)c3ccc4c(c3)OCCO4)sc2c1 |  | 28.2 µM (active)
39 | O=C(c1ccc(-c2nnc(Nc3cccc(Cl)c3)c3ccccc23)cc1)N1C[C@H]2C[C@H](C1)c1cccc(=O)n1C2 | 46% [at 11.4 µM] (inactive) | 
40 | O=C(/C=C/c1ccccc1[N+](=O)[O-])c1ccccc1Br | 44.2% [at 11.4 µM] (inactive) | 
41 | Cc1ccc2[nH]c(O)c(N=NC(=O)C3CC3c3ccccc3)c2c1Br (stereo not drawn) | -21.9% [at 11.4 µM] (inactive) | 
42 | CCOC(=O)N1CCN(c2ccnc3cc(Cl)ccc23)CC1 |  | 2.51 µM (active)
43 | COc1cc(C#Cc2c(-c3cncn3C)n(C)c3ccc(-c4cnc(OC)nc4)cc23)cc(OC)c1 |  | 3.55 µM (active)
44 | Cc1sc2ncnc(NCC(O)c3ccc([N+](=O)[O-])cc3)c2c1C (stereo not drawn) |  | 5.62 µM (active)

Row | Compound | activity change, negative = inhibition | Potency
45 | COC(=O)C1=C(C)N(Cc2ccccc2)C(=NCCc2cccnc2)N[C@H]1c1ccc(Br)cc1 |  | 28.2 µM (active)
46 | CCc1nc2ccc(C(=O)Nc3cccc(NS(C)(=O)=O)c3)cn2c1N(CC)Cc1cccc(Br)c1 |  | 31.6 µM (active)
47 | Cc1ccc(C(=O)N/C(=C\c2ccc(-c3ccc(Cl)cc3)o2)C(=O)NCCCN(C)C)cc1 |  | inactive
48 | CCCC(=O)NC(c1ccc(Cl)cc1Cl)c1ccc2cccnc2c1O (stereo not drawn) |  | 2.51 µM (active)
49 | CCOc1ccc(NCc2cccn2-c2nnc(N3CCC(C(=O)NCCCN4CC(C)CC(C)C4)CC3)s2)cc1 (stereo not drawn) | -19.5% [at 11.4 µM] (inactive) | 
50 | O=C(N/N=C(\Cc1ncc[nH]1)c1ccccc1)c1cccnc1 |  | 3.98 µM (active)
51 | N#Cc1ccccc1NC(=O)C1SC(=Nc2ccccc2)C(C(=O)Nc2ccc(Cl)cc2)=C1N (stereo not drawn) | -20.6% [at 11.4 µM] (inactive) | 
52 | Cc1ccc(-c2c(C#N)c(N)n3c(nc4ccccc43)c2C#N)cc1 |  | 7.08 µM (active)
53 | COCC(=O)OC/C(O)=C(\C#N)c1nc2ccccc2[nH]1 | -13.1% [at 11.4 µM] (inactive) | 
54 | COc1cc(C(=O)O/N=C(\N)Cc2ccc([N+](=O)[O-])cc2)cc(OC)c1OC | -6.35% [at 11.4 µM] (inactive) | 
55 | O=C1C(SCCO)=C(SCCO)C(=O)c2ccccc21 |  | 8.91 µM (active)
56 | Cc1ccc(Nc2c(-c3ccccn3)nc3cccc(C)n23)cc1 |  | 3.55 µM (active)
57 | CC1CCN(Cc2c(C(=O)N/N=C/c3cc(Cl)ccc3O)nnn2-c2nonc2N)CC1 |  | 0.562 µM (active)
58 | Oc1c(C(Nc2cccc(C(F)(F)F)c2)c2ccncc2)ccc2cccnc12 (stereo not drawn) |  | 3.98 µM (active)
59 | CC(=O)NC(c1ccc2ccccc2c1)c1ccc2cccnc2c1O (stereo not drawn) |  | 0.355 µM (active)
60 | COc1cc2c3nnc(-c4ccc(F)cc4)c-3cn(Cc3ccc(C)cc3)c2cc1OC |  | inactive
61 | CN(C)CCNc1ncnc2c1sc1nc(N3CCOCC3)c3c(c12)CC(C)(C)SC3 |  | inactive
62 | Cc1cc(NCc2ccccn2)n2nc(C)c(-c3ccc(Cl)cc3)c2n1 |  | 20 µM (active)
63 | O=C(N/N=C/c1cc(Br)ccc1O)c1ccncc1 |  | 1 µM (active)
64 | O=C(N/N=C/c1cc(Cl)ccc1O)c1ccccc1Br |  | 8.91 µM (active)
65 | Cc1cc[n+](C(C)C(=O)c2ccc(-c3ccccc3)cc2)cc1 (stereo not drawn) |  | 10 µM (active)
66 | Cc1ccc(NS(=O)(=O)c2ccc(NC(=O)C(C)Sc3ccc(Cl)cc3)cc2)c(C)c1 (stereo not drawn) |  | 25.1 µM (active)

Row | Compound | activity change, negative = inhibition | Potency
67 | CCOc1ccccc1C(=O)Nc1ccc2nc(N3CCN(c4ncccn4)CC3)cc(C)c2c1 |  | 11.2 µM (active)
68 | Nc1ccn([C@@H]2O[C@H](CO)[C@@H](O)C2O)c(=O)n1 (stereo partly drawn) |  | 2.51 µM (active)
69 | COc1ccc(/C=N/Nc2cc(N3CCCC3)nc(N3CCCC3)n2)cc1 | -17.8% [at 11.4 µM] (inactive) | 
70 | CCn1c2ccccc2c2cc(/C=N/NC(=O)c3ccncc3)ccc21 |  | 2.82 µM (active)
71 | O=C(CNC(=O)c1cccc(F)c1)N/N=C/c1cc(Br)ccc1OC(=O)/C=C/c1ccco1 |  | 4.47 µM (active)
72 | Cc1cc(N2CCN(c3nc(-c4ccccc4)cs3)CC2)c2ccccc2n1 |  | 3.55 µM (active)
73 | CCn1c2ccccc2c2cc(NC(=O)COC(=O)c3cc(S(=O)(=O)N4CCCCC4)ccc3Cl)ccc21 | 4.24% [at 11.4 µM] (inactive) | 
74 | O=C(Nc1nc(-c2ccccn2)cs1)c1ccc(F)c(S(=O)(=O)N2CCOCC2)c1 |  | 1.78 µM (active)
75 | C=C(C)Cn1c(SCC(=O)N/N=C/c2c(O)ccc3ccccc23)nc2ccccc2c1=O |  | 22.4 µM (active)
76 | Cc1cc(O)c(C(C)C)cc1N=Cc1ccccc1[N+](=O)[O-] |  | inactive
77 | COc1cc(C(=O)NCc2ccncc2)cc(Br)c1OCc1ccccc1 |  | 3.98 µM (active)
78 | O=C(CC1NCCc2ccccc21)Nc1ccc(Cl)cc1 (stereo not drawn) | 5.88% [at 11.4 µM] (inactive) | 
79 | O=C1/C(=C/c2ccc([N+](=O)[O-])cc2)C=C(c2ccccc2)N1c1ccc(O)cc1 |  | 3.98 µM (active)
80 | CCOC(=O)[C@H]1[C@H]2COc3ccc(OC)cc3[C@@H]2N2C(=O)c3cc(OC)c(OC)cc3NC(=O)[C@@]12C | 6.45% [at 11.4 µM] (inactive) | 
81 | Cc1cc(C(=O)N/N=C/c2cc(Br)cc([N+](=O)[O-])c2O)c2ccccc2n1 |  | 3.55 µM (active)
82 | COc1ccc(CC(=O)N/N=C(\C)c2ccccn2)cc1 |  | 8.91 µM (active)
83 | CCN(CC)c1cc(C)c2cc(NC(=O)c3ccccc3OC)ccc2n1 |  | inactive
84 | Cc1cc(C)cc(NS(=O)(=O)c2ccc3c(c2)c(=O)n(C)c(=O)n3C)c1 |  | 11.2 µM (active)
85 | c1cnc2c(c1)ccc1cccnc12 |  | 3.55 µM (active)
86 | CCOC(=O)c1c(NC(=O)COC(=O)Cn2cnc3ccccc32)sc(C)c1C |  | inactive
87 | Cc1cc(=O)oc2c1c(C)nn2-c1cccc(Cl)c1 | -12.8% [at 11.4 µM] (inactive) | 
88 | c1ccc(-c2cccc(-c3ccccn3)n2)nc1 | 72.5% [at 11.4 µM] (inactive) | 
